From ChEMBL document CHEMBL4513216, “Probing the Open Global Health Chemical Diversity Library for Multistage-Active Starting Points for Next-Generation Antimalarials” (ACS Infect Dis, 2020)
Among all 65,000 compounds or so, about 2,100 (3.2%) showed an effect of 50% or more. The median lay at about -52%. The entries come from a sample that favours strong results as a whole.

Tested on: Plasmodium falciparum
Assay: Screen against P. falciparum Asexual Blood Stage (ABS), at 5uM
Type: functional, Dd2
Conditions: tested at 5 uM

**Q.** With Nc1cc2c(nn1)CCN(C(=O)CCCC1CCCCC1)C2 as the compound, how does the INHIBITION read?
**A.** The INHIBITION was -83.9%.

**Q.** Which INHIBITION does the source give for Cc1ncsc1C(=O)N1CCN(CCC(C)C)CC1 here?
**A.** Its INHIBITION is -64.6%.

**Q.** For CC(=O)N1CCCC1c1cc(N2CCN(CC(C)(C)C)CC2)cc(C)n1 (centres undefined), which INHIBITION is on record?
**A.** Its INHIBITION is -126%.

**Q.** Which INHIBITION does the source give for O=C(NCCc1cccnc1)c1cn(CCN2CCNCC2)nn1 here?
**A.** The INHIBITION was -75.5%.

**Q.** COCCN(CC1CCCN(C2Cc3ccccc3C2)C1)C(=O)CO (centres undefined) was tested. Which INHIBITION did it give?
**A.** Its INHIBITION is 59.9%.

**Q.** For N#Cc1cc(Cl)ccc1N1CCN(C(=O)C2CCC2)CC1, which INHIBITION is on record?
**A.** The INHIBITION was -75.4%.

**Q.** With CC(C)C(=O)N1CCC([C@@H]2C[C@H](C(F)F)n3ncnc3N2)CC1 as the compound, how does the INHIBITION read?
**A.** Its INHIBITION is 12.2%.

**Q.** How did the INHIBITION turn out when Cc1cc(F)ccc1CN1CCCC(O)(CN2CCCC2)C1 (centres undefined) was run?
**A.** The INHIBITION was 66.7%.

**Q.** Cc1cc(C)c2nc(C3CC3)cc(C(=O)N3CCCC3C(N)=O)c2c1 (centres undefined) was tested. Which INHIBITION did it give?
**A.** Its INHIBITION is -98.6%.

**Q.** For COc1cccc(CN2C[C@H]3CCNCC[C@H]3S2(=O)=O)c1, which INHIBITION is on record?
**A.** Its INHIBITION is 17.1%.

**Q.** With NC(=O)C1CCN(c2nccc(-c3c[nH]nc3C3CCCCC3)n2)CC1 as the compound, how does the INHIBITION read?
**A.** The INHIBITION was 16.3%.

**Q.** Which INHIBITION does the source give for CC1CCCN(CCNC(=O)c2scnc2Cl)C1 (centres undefined) here?
**A.** The INHIBITION was -37.9%.

**Q.** For CC(C)c1noc(CCCC(=O)N2CCN(S(C)(=O)=O)CC2)n1, which INHIBITION is on record?
**A.** Its INHIBITION is -41.7%.

**Q.** For CCc1ccc(CN(CCCn2ccnc2)Cc2ccc(C)s2)o1, which INHIBITION is on record?
**A.** The INHIBITION was 21.9%.

**Q.** For O=S(=O)(N1CCCCC1)N1CCCN(CC2CCCO2)CC1 (centres undefined), which INHIBITION is on record?
**A.** Its INHIBITION is -12.8%.

**Q.** For Cc1nc(CNC(=O)Nc2ccc3c(c2)CCCC(=O)N3)sc1C, which INHIBITION is on record?
**A.** The INHIBITION was -39.6%.

**Q.** With COc1ccc(C[C@H]2CN(C3CCOCC3)CC[C@H]2OCC2CC2)cc1 as the compound, how does the INHIBITION read?
**A.** Its INHIBITION is 68.4%.

**Q.** With NC(=O)c1ccccc1Oc1cnc(C2CCCN2)cn1 (centres undefined) as the compound, how does the INHIBITION read?
**A.** Its INHIBITION is -95.3%.

**Q.** For O=C(NCCN1CCCC1)C1(c2ccc(Cl)cc2)CCOCC1, which INHIBITION is on record?
**A.** Its INHIBITION is 63.7%.

**Q.** Cc1cc(C)c2cc(CNCc3ccc(C)o3)c3nn(C)c(=O)n3c2c1 was tested. Which INHIBITION did it give?
**A.** Its INHIBITION is 63.9%.

**Q.** For COc1ccc(CN2CCC3(CCN(c4cccnc4)C3=O)C2)cc1 (centres undefined), which INHIBITION is on record?
**A.** The INHIBITION was -23.2%.

**Q.** Which INHIBITION does the source give for O=C(CCO)N1CCC2(CCc3ccc(-c4ccoc4)cc32)CC1 here?
**A.** The INHIBITION was -76.5%.

**Q.** Cc1cc(-c2cnc(NC3CC3)nc2-c2ccoc2C)on1 was tested. Which INHIBITION did it give?
**A.** Its INHIBITION is -62%.

**Q.** How did the INHIBITION turn out when COc1ccc(CCN2CCCC(CN(C)Cc3[nH]cnc3C)C2)cc1 (centres undefined) was run?
**A.** The INHIBITION was -4.52%.

**Q.** How did the INHIBITION turn out when CCc1nccn1CCC(=O)N1C[C@@H]2CC[C@H]1CN(C(=O)N(C)C)C2 was run?
**A.** The INHIBITION was -28.8%.

**Q.** Which INHIBITION does the source give for O=C(CC1CC1)N[C@@H]1CN(C(=O)c2ccsc2)C[C@@H]2CCCO[C@@H]21 here?
**A.** The INHIBITION was -17.8%.

**Q.** How did the INHIBITION turn out when COCC(=O)N1Cc2ccnn2CC(COCCN(C)C)C1 (centres undefined) was run?
**A.** Its INHIBITION is -13.6%.

**Q.** Clc1cccc(C[C@@H]2NCCC[C@@H]2Nc2ccccc2)c1 was tested. Which INHIBITION did it give?
**A.** Its INHIBITION is 88.7%.

**Q.** CNC(=O)CN1CCCC12CCN(C(=O)c1ccc(F)cc1)CC2 was tested. Which INHIBITION did it give?
**A.** Its INHIBITION is -39%.

**Q.** For C/C=C(\C)CN1C[C@H](NC(=O)CCOC)[C@@H](c2ccc(C)o2)C1, which INHIBITION is on record?
**A.** Its INHIBITION is -33.1%.

**Q.** COc1ccc(CN2C[C@@H]3CN(CCO)C[C@@H]3C2=O)cc1 was tested. Which INHIBITION did it give?
**A.** Its INHIBITION is 50.3%.

**Q.** Which INHIBITION does the source give for CCc1nccn1C1CCCN(C(=O)c2cnn3cccnc23)C1 (centres undefined) here?
**A.** The INHIBITION was -64%.

**Q.** COc1cn(CC(N)=O)c(CSc2nccc(C)n2)cc1=O was tested. Which INHIBITION did it give?
**A.** The INHIBITION was -34.1%.

**Q.** Which INHIBITION does the source give for COc1ccsc1C(=O)N1CCCC(n2cncn2)C1 (centres undefined) here?
**A.** The INHIBITION was -121%.

**Q.** COC[C@H]1CCCN1c1nccc(-c2cnn(-c3ccccc3C)c2)n1 was tested. Which INHIBITION did it give?
**A.** The INHIBITION was -32.9%.

**Q.** O=C(c1ccc(F)cc1)N1CCN2C[C@H](OCc3cccnc3)C[C@H]2C1 was tested. Which INHIBITION did it give?
**A.** Its INHIBITION is 1.13%.

**Q.** With NC(=O)c1ccc(C2CCCNC2)nc1 (centres undefined) as the compound, how does the INHIBITION read?
**A.** The INHIBITION was -43.7%.

**Q.** Which INHIBITION does the source give for Clc1cccc(C(CNCc2cccnc2)N2CCOCC2)c1 (centres undefined) here?
**A.** Its INHIBITION is 56.9%.

**Q.** For CN(Cc1noc(C2CC2)n1)C1CCN(Cc2nnc(C3CC3)o2)C1 (centres undefined), which INHIBITION is on record?
**A.** The INHIBITION was -122%.

**Q.** Which INHIBITION does the source give for CCc1ccc(C(=O)N2CCC(Nc3ccc(C)nn3)CC2)o1 here?
**A.** The INHIBITION was -100%.

**Q.** With Cc1cccc(CN2CCC3(CCCN(C(=O)N(C)C)C3)C2=O)n1 (centres undefined) as the compound, how does the INHIBITION read?
**A.** The INHIBITION was -86.4%.

**Q.** Which INHIBITION does the source give for CCc1nc(C)c(CC(=O)N2CCC3(CC2)OCCCC3O)c(=O)[nH]1 (centres undefined) here?
**A.** The INHIBITION was -109%.

**Q.** For O=S(=O)(Cc1ccccc1CN1CC[C@H](CO)[C@H](O)C1)c1ccccc1, which INHIBITION is on record?
**A.** Its INHIBITION is 16.9%.

**Q.** NCC(c1ccc(Cl)cc1)N1CCc2sccc2C1 (centres undefined) was tested. Which INHIBITION did it give?
**A.** Its INHIBITION is 66.5%.

**Q.** With CC(C)c1nnc(NC(=O)NCc2cccnc2NCCN(C)C)s1 as the compound, how does the INHIBITION read?
**A.** Its INHIBITION is -89.9%.

**Q.** For COc1ccc(-n2cnnc2SCC(=O)N(C)C(C)C)cn1, which INHIBITION is on record?
**A.** Its INHIBITION is -60.2%.

**Q.** With COCCN1CCN(Cc2csc(-c3cnn(C)c3)n2)CC1 as the compound, how does the INHIBITION read?
**A.** The INHIBITION was -30.6%.

**Q.** COc1cc(CNc2cnn(C)c2)cc2c1OCCO2 was tested. Which INHIBITION did it give?
**A.** Its INHIBITION is -181%.

**Q.** COc1ccc(CNCCc2cc(F)cc3c2OCOC3)c(OC)c1 was tested. Which INHIBITION did it give?
**A.** Its INHIBITION is 55.4%.

**Q.** For COCC(c1cccc(C(F)(F)F)c1)N(C)C(=O)c1ccncc1 (centres undefined), which INHIBITION is on record?
**A.** The INHIBITION was -196%.

**Q.** CCCN(CCOC)C(=O)c1cc(Cn2c(C)nc3ccccc32)[nH]n1 was tested. Which INHIBITION did it give?
**A.** The INHIBITION was -11.8%.

**Q.** For COCC(=O)NC(C)c1sc(-c2ccccc2F)nc1C (centres undefined), which INHIBITION is on record?
**A.** Its INHIBITION is -22.6%.

**Q.** For Cc1cc(CNCC2(O)CCOCC2)ccc1F, which INHIBITION is on record?
**A.** Its INHIBITION is 16.2%.

**Q.** With Cn1cc([C@@H]2CN(S(=O)(=O)c3cccnc3)C[C@H]2N)c2ccncc21 as the compound, how does the INHIBITION read?
**A.** The INHIBITION was -21.6%.
